Assay results as given in PubChem BioAssay (Tox21).
Records with an inconclusive call do not appear. Active and inactive are the calls of the source. Unless noted, calls follow the shape of the dose curve; as a rule, active = well fitted curve in the direction sought with a large enough effect in the repeat runs; inconclusive = weak or mixed curves; inactive = no such curve, though single readings can be large; an effect the other way counts as inactive or inconclusive.

Key:
[1] = qHTS assay for small molecule agonists of the p53 signaling pathway (AID 651631; calls by dose curve; also: nearly all actives have a fitted effect of over 15% in size; also: potency is read from the fitted curve at half-maximal effect)
How it was run: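 Stably transfected HCT-116 cells (beta-lactamase behind p53 response elements) get compounds after a 5 h settling period; 16 h later at 37 °C, FRET substrate is loaded and fluorescence read after 2 h.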

[2] = qHTS assay for small molecules that induce genotoxicity in human embryonic kidney cells expressing luciferase-tagged ATAD5 (AID 651632); also: nearly all actives have a fitted effect of over 15% in size; also: potency is read from the fitted curve at half-maximal effect
How it was run: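 HEK293T cells carrying a luciferase reporter tagged to ATAD5 were exposed to compound or DMSO vehicle for 16 hr at 37C, 5% CO2. Amplite was added, and after 30 min at room temperature luciferase activity was read as a marker of ATAD5 induction.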

[3] = qHTS assay for small molecule agonists of the p53 signaling pathway - cell viability (AID 651633; calls by dose curve; also: nearly all actives have a fitted effect of over 30% in size; also: potency is read from the fitted curve at half-maximal effect)
How it was run: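 p53RE-bla cells, seeded at 4,000 per well and rested 5 h at 37 C/5% CO2, received compounds in DMSO for 16 h at 37 C. CellTiter-Glo was then added, and luminescence was read after 30 min at room temperature to gauge cytotoxicity.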

[4] = qHTS assay for small molecules that induce genotoxicity in human embryonic kidney cells expressing luciferase-tagged ATAD5 - cell viability (AID 651634; calls by dose curve; also: nearly all actives have a fitted effect of over 25% in size; also: potency is read from the fitted curve at half-maximal effect)
How it was run: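 HEK293T cells expressing luciferase-tagged ATAD5 were exposed to compound or DMSO for 15.5 hr at 37C, 5% CO2. Viability was then read as live-cell protease activity by CellTiter-Fluor fluorescence after 30 min at 37C.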

[5] = qHTS assay for small molecule disruptors of the mitochondrial membrane potential - cell viability (AID 720634; calls by dose curve; also: nearly all actives have a fitted effect of over 20% in size; also: potency is read from the fitted curve at half-maximal effect)
How it was run: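 HepG2 cells seeded overnight at 37 C, then exposed to compound or DMSO for 1 hr at 37 C, 5% CO2. m-MPI dye added, then CellTiter-Glo for 30 min at room temperature; viability read as ATP luminescence.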

[6] = qHTS assay for small molecule disruptors of the mitochondrial membrane potential (AID 720635); also: potency is read from the fitted curve at half-maximal effect
How it was run: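 HepG2 cells (2,000/well) attached overnight at 37C, then took compound for 1 hr at 37C, 5% CO2. Mito-MPS dye was added for 30 min; fluorescence was read at 490/535 nm (monomers) and 540/590 nm (aggregates).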

[7] = qHTS assay to test for compound auto fluorescence at 590 nm (red) in HepG2 cells (AID 720674)
How it was run: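 Compound auto-fluorescence is scored relative to Rose Bengal sodium, measured at 540/590 nm in live HepG2 cultures after 1 hr compound contact (37 C, 5% CO2).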

[8] = qHTS assay to test for compound auto fluorescence at 535 nm (green) in HepG2 cells (AID 720675)
[9] = qHTS assay to test for compound auto fluorescence at 460 nm (blue) in HEK293 cells (AID 720678)
How it was run: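 Intrinsic compound fluorescence is recorded in live HEK293 cultures after overnight incubation at 37C, 5% CO2, using excitation 405 nm and emission 460 nm. Values are referenced to triamterene.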

[10] = qHTS assay to test for compound auto fluorescence at 590 nm (red) in HEK293 cells (AID 720679)
How it was run: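 Red autofluorescence, HEK293 cells: 2,000 cells/well; attach 4-5 hr 37C; add 23 nL cpd or DMSO; incubate o/n 37C 5% CO2; read Ex540/Em590; Rose Bengal sodium reference.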

[11] = qHTS assay to test for compound auto fluorescence at 535 nm (green) in HEK293 cells (AID 720680)
[12] = qHTS assay to test for compound auto fluorescence at 460 nm (blue) in HEK293 cell free culture (AID 720681)
How it was run: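 Test compounds were pinned into cell-free culture medium (DMEM with 10% FBS) and fluorescence was read directly at Ex/Em 405/460 nm. Signals were expressed as fluorescence equivalents of triamterene, with DMSO vehicle as control.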

[13] = qHTS assay to test for compound auto fluorescence at 535 nm (green) in HEK293 cell free culture (AID 720682)
How it was run: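 Using fluorescein as calibrant, autofluorescence was quantified at 485/535 nm in cell-free DMEM containing 10% FBS after pintool addition of compound or vehicle.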

[14] = qHTS assay to test for compound auto fluorescence at 590 nm (red) in HEK293 cell free culture (AID 720683)
How it was run: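 Tox21 10K library compounds were pinned into cell-free DMEM with 10% FBS and fluorescence was read at excitation 540 nm. Activity is expressed as Rose Bengal sodium equivalency.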

[15] = qHTS assay to test for compound auto fluorescence at 590 nm (red) in HepG2 cell free culture (AID 720684)
How it was run: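 Measured in medium alone (MEM containing 10% FBS) following pintool addition of compound; emission at 590 nm with 540 nm excitation, referenced to Rose Bengal sodium.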

[16] = qHTS assay to test for compound auto fluorescence at 460 nm (blue) in HepG2 cell free culture (AID 720685)
How it was run: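 Compound (23 nL) or DMSO pinned into cell-free MEM with 10% FBS; blue fluorescence read at 405/460 nm excitation/emission, expressed as auto-fluorescence equivalency to triamterene.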

[17] = qHTS assay to test for compound auto fluorescence at 535 nm (green) in HepG2 cell free culture (AID 720686)
[18] = qHTS assay to test for compound auto fluorescence at 460 nm (blue) in HepG2 cells (AID 720687)
How it was run: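 Cells (2,000/well in MEM with 10% FBS) attached overnight at 37 C, then were exposed to compound or DMSO for 1 hr at 37 C, 5% CO2. Fluorescence read at Ex/Em 405/460 nm, expressed as triamterene-equivalent signal.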

[19] = target: Glucocorticoid receptor (Homo sapiens) (UniProt P04150); experiment: qHTS assay to identify small molecule antagonists of the glucocorticoid receptor (GR) signaling pathway (AID 720692; active = well fitted inhibition curve with a large enough effect in the signal ratio in the repeat runs, not every such curve was filed as active; the % refers to the signal ratio; also: potency is read from the fitted curve at half-maximal effect)
How it was run: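 GR-bla HeLa cells (beta-lactamase reporter under glucocorticoid response element) were pre-plated 4 h at 37 C, treated with compounds plus 5 nM dexamethasone (final) for 18 h, then read by LiveBLAzer B/G FRET fluorescence after 2 h.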

[20] = target: Glucocorticoid receptor (Homo sapiens) (UniProt P04150); experiment: qHTS assay to identify small molecule agonists of the glucocorticoid receptor (GR) signaling pathway (AID 720691; active = well fitted activation curve with a large enough effect in the signal ratio in the repeat runs, not every such curve was filed as active; the % refers to the signal ratio); settings: GR-bla HeLa, beta-lactamase reporter ratio, 18 h; activation: at 62.4 µM (top of the series)
How it was run: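 GR-bla HeLa cells (beta-lactamase reporter under glucocorticoid response element) were plated 4 h at 37 C/5% CO2, given compounds in DMSO, and incubated 18 h at 37 C. LiveBLAzer B/G FRET substrate was added for 2 h at room temperature, then fluorescence intensity read.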
% is scaled to controls: 0 for no effect and ±100 for the full control effect.

Chain of Glucocorticoid receptor (Homo sapiens) (P04150 whole entry, looked up): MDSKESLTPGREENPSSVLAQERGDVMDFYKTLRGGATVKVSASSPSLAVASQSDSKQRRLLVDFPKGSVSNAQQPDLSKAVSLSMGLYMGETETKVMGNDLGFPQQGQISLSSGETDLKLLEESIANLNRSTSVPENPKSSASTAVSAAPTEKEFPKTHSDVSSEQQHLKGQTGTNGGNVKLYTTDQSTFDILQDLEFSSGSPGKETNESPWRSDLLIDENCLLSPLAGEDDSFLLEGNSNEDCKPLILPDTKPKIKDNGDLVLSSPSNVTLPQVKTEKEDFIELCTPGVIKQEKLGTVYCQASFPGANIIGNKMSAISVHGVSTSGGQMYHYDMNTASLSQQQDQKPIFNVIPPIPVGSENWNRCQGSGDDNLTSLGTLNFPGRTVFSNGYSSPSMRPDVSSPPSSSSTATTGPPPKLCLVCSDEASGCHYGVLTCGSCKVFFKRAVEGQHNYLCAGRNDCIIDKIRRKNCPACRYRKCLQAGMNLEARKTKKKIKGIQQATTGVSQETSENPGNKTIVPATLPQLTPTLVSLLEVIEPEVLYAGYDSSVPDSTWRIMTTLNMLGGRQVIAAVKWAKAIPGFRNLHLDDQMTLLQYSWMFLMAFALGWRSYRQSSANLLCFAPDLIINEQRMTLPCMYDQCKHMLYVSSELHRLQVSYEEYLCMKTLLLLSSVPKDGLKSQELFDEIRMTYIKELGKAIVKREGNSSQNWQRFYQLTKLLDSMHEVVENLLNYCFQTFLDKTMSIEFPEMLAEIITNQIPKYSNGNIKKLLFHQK

CCC[CH2][Sn]([CH2]CCC)([O]C(C)=O)[O]C(C)=O
inactive: Potency [2] | Potency [3] | Potency [5] | outcome [7] | Potency [8] | Potency [9] | outcome [10] | outcome [11] | Potency [12] | outcome [13] | outcome [14] | outcome [15] | Potency [16] | Potency [17] | Potency [18]
active: Potency [1] 1950 nM | Potency [4] 1230 nM | Potency [6] 15500 nM | Potency [19] 350 nM

O=C(Cl)c1ccccc1F
inactive: Potency [1] | Potency [2] | Potency [3] | Potency [4] | Potency [5] | Potency [6] | outcome [7] | Potency [8] | Potency [9] | outcome [10] | outcome [11] | Potency [12] | outcome [13] | outcome [14] | outcome [15] | Potency [16] | Potency [17] | Potency [18]

COc1ccc2c3c1O[C@H]1[C@H](O)CC[C@H]4[C@@H](C2)N(C)CC[C@@]341
inactive: Potency [1] | Potency [2] | Potency [3] | Potency [4] | Potency [5] | Potency [6] | outcome [7] | Potency [8] | Potency [9] | outcome [11] | outcome [13] | outcome [15] | Potency [16] | Potency [17] | Potency [18] | Potency [20]

CC(O)C(=O)[O][Hg][c]1ccccc1 (configuration not stated)
inactive: outcome [7] | Potency [8] | Potency [9] | outcome [11] | Potency [12] | outcome [13] | outcome [14] | outcome [15] | Potency [16] | Potency [17] | Potency [18]
active: Potency [1] 545 nM | Potency [2] 96.9 nM | Potency [3] 217 nM | Potency [4] 969 nM | Potency [5] 5450 nM | Potency [6] 2730 nM

CC(C)c1c(CN(C)C(C)Cc2ccccc2)n(C)n(-c2ccccc2)c1=O (configuration not stated)
inactive: Potency [1] | Potency [2] | Potency [3] | Potency [4] | Potency [5] | Potency [6] | fluorescence, relative to Rose Bengal [7] 0.213% [at 18.6 µM] | fluorescence, % of fluorescein control [8] -0.0089% [at 18.6 µM] | fluorescence, % of triamterene [9] -0.225% [at 18.6 µM] | fluorescence, % of fluorescent control [10] -0.993% [at 18.6 µM] | fluorescence, % of fluorescein [11] -0.0005% [at 18.6 µM] | fluorescence, % of fluorescent control [12] 0.024% [at 18.6 µM] | activity change [13] -0.0364% [at 18.6 µM] | fluorescence, % of fluorescent control [14] 0.362% [at 18.6 µM] | fluorescence, % of Rose Bengal [15] -0.353% [at 18.6 µM] | fluorescence, % of fluorescent control [16] -0.0993% [at 18.6 µM] | fluorescence, % of fluorescein control [17] -0.009% [at 18.6 µM] | fluorescence, % of fluorescent control [18] 0.105% [at 18.6 µM] | Potency [20] | Potency [19]

CC(Cl)CCl (configuration not stated)
inactive: Potency [1] | Potency [2] | Potency [3] | Potency [4] | Potency [5] | Potency [6] | outcome [7] | Potency [8] | Potency [9] | outcome [10] | outcome [11] | Potency [12] | outcome [13] | outcome [15] | Potency [16] | Potency [17] | Potency [18] | Potency [20]

C[N+]1(C)[C@@H]2CC[C@H]1CC(OC(=O)C(CO)c1ccccc1)C2 (some centres not stated)
inactive: Potency [1] | Potency [2] | Potency [3] | Potency [4] | Potency [5] | Potency [6] | outcome [7] | Potency [8] | Potency [9] | outcome [10] | outcome [11] | Potency [12] | outcome [13] | outcome [14] | outcome [15] | Potency [16] | Potency [17] | Potency [18] | Potency [20] | Potency [19]

C=Cc1cccc(CCl)c1
inactive: Potency [1] | Potency [2] | Potency [3] | Potency [4] | Potency [5] | Potency [6] | outcome [7] | Potency [8] | Potency [9] | outcome [10] | outcome [11] | outcome [13] | outcome [14] | outcome [15] | Potency [16] | Potency [17] | Potency [18] | Potency [20] | Potency [19]

O=C(NC(=O)c1ccccc1Cl)Nc1ccc(OC(F)(F)F)cc1
inactive: Potency [1] | Potency [2] | Potency [3] | Potency [4] | Potency [5] | Potency [6] | outcome [7] | Potency [8] | Potency [9] | outcome [10] | outcome [11] | Potency [12] | outcome [13] | outcome [15] | Potency [16] | Potency [17] | Potency [18] | Potency [20] | Potency [19]

CCN(CC)Cc1nccn1-c1ccc([N+](=O)[O-])cc1C(=O)c1ccccc1Cl
inactive: Potency [1] | Potency [2] | Potency [3] | Potency [4] | Potency [5] | Potency [6] | outcome [7] | Potency [8] | Potency [9] | outcome [10] | outcome [11] | outcome [13] | outcome [14] | outcome [15] | Potency [16] | Potency [17] | Potency [18] | Potency [20]

O=NN(CCO)CCO
inactive: Potency [1] | Potency [2] | Potency [3] | Potency [4] | Potency [5] | Potency [6] | outcome [7] | Potency [9] | outcome [11] | Potency [12] | outcome [13] | outcome [14] | outcome [15] | Potency [16] | Potency [17] | Potency [18] | Potency [20]

C=CCBr
inactive: Potency [1] | Potency [2] | Potency [3] | Potency [4] | Potency [5] | outcome [7] | Potency [8] | Potency [9] | outcome [10] | outcome [11] | Potency [12] | outcome [13] | outcome [14] | outcome [15] | Potency [16] | Potency [17] | Potency [18] | Potency [20]

CNC(C)(C)Cc1ccccc1
inactive: Potency [1] | Potency [2] | Potency [3] | Potency [4] | Potency [5] | fluorescence, relative to Rose Bengal [7] -0.065% [at 18.6 µM] | fluorescence, % of fluorescein control [8] -0.216% [at 18.6 µM] | fluorescence, % of triamterene [9] 0.0048% [at 18.6 µM] | fluorescence, % of fluorescent control [10] 0.101% [at 18.6 µM] | fluorescence, % of fluorescein [11] 0.0122% [at 18.6 µM] | fluorescence, % of fluorescent control [12] -0.0376% [at 18.6 µM] | activity change [13] 0.136% [at 18.6 µM] | fluorescence, % of fluorescent control [14] -0.277% [at 18.6 µM] | fluorescence, % of Rose Bengal [15] -0.143% [at 18.6 µM] | fluorescence, % of fluorescent control [16] -0.0785% [at 18.6 µM] | fluorescence, % of fluorescein control [17] 0.134% [at 18.6 µM] | fluorescence, % of fluorescent control [18] -0.0567% [at 18.6 µM] | Potency [20]
